Bioassay records: PubChem, several laboratories
Compounds with a hit are over-represented: about 21% of the library has one in this group of screens.
CYP2C9 inh: human CYP2C9 inhibition; P11712; CYP2C9 Supersomes, luciferin-H conversion, luminescence; inhibition, % at 5 µM; 96,000 tested, 20% active;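 active means blocking of liver enzyme CYP2C9 beyond about 50% at 5 µM, limit read from the data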
Target sequence (P11712 whole entry, looked up): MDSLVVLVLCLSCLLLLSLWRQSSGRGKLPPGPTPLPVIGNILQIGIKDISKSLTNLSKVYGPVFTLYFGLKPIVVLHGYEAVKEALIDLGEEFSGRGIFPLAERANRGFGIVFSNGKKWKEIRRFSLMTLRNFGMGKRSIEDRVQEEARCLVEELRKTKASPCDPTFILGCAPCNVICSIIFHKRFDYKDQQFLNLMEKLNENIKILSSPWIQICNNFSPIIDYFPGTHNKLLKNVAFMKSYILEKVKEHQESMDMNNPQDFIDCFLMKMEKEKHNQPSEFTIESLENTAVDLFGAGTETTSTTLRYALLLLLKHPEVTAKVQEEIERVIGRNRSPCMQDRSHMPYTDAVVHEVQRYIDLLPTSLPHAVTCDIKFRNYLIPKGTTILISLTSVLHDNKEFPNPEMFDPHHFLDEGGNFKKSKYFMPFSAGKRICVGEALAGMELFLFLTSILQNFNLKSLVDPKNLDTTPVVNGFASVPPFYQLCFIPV
CYP2C9 activ: activators of human CYP2C9. AID 1024. activation factor at 5 µM. 96,000 tested, 1.4% active. recombinant CYP2C9, luciferin-H conversion, luminescence; hits give high values; factor 1 = untreated enzyme, 0 = blocked;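 active means activation factor of 2 or more for CYP2C9 at a 5 µM dose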;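 further: 0 = sulfaphenazole-blocked wells and 1 = vehicle-only wells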
CYP2C19 activ: increases human CYP2C19 enzyme activity | 96,000 tested, under 10 active | activation factor at 5 µM | recombinant CYP2C19, luciferin-H EGE luminescence; hits give high values; 0 = fully inhibited enzyme, 1 = untreated enzyme | AID 1025 | P33261;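 active means activation factor of at least 2 at 5 µM in the primary screen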;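 further: 0 = wells with 2.5 mM tranylcypromine and 1 = vehicle-only wells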
CYP2C19 inh: human CYP2C19 inhibition. P33261. CYP2C19 Supersomes, luciferin-H EGE luminescence, 30 min. inhibition, % at 5 µM. 96,000 tested, 21% active. AID 778;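 active means CYP2C19 inhibition above a set limit at 5 µM in the primary screen, cut at about 50% in these data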;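 further: plate controls were negative control wells for no effect and 2.5 mM tranylcypromine positive control for full effect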
MRP reversal: reverses drug resistance mediated by MRP; 85,000 tested, 0.04% active; H69AR cells + 2 uM doxorubicin, CellTiter-Glo, 72 h; AID 602; differential viability (reversal), % at 10 µM;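 active means viability drop by adding the cancer drug above about 55%, with treated viability meeting a 40% cutoff, limit read from the data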;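 further: viability without doxorubicin minus viability with 2 µM doxorubicin for each compound; larger differential means the compound sensitizes cells more to doxorubicin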
MRP-1 activ: activators of MRP-1; H69AR cells + doxorubicin, viability rescue, CellTiter-Glo; viability increase, % at 10 µM; 140,000 tested, 0.61% active; AID 799;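 active means viability gain under doxorubicin at or above a set limit, the compound median plus 3 SD, cut at about 4.7% in these data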;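 further: MRP-1 overexpressing cells given doxorubicin 25 µM after compound pretreatment; 18-22 h compound pretreatment then 72 h with doxorubicin before readout; 0% = doxorubicin-only wells and 100% = vehicle-treated cells without doxorubicin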
* hit, by the source's call; x = no result shown.

SMILES	CYP2C9 inh	CYP2C9 activ	CYP2C19 activ	CYP2C19 inh	MRP reversal	MRP-1 activ
O=C(CN(C(=O)c1ccc(Cl)cc1)C1CCCCC1)Nc1ccc(Cl)c([N+](=O)[O-])c1	x	x	x	x	x	-4.4
O=C(COC(=O)CCC1CCCC1)Nc1ccc(Cl)cc1F	x	x	x	x	x	0.1
CCC(=O)Nc1cc(C(=O)OC(C(=O)c2ccc(C)c(C)c2)c2ccccc2)ccc1C (stereo not given)	57.6*	0.4	0.6	39.5	x	-0.8
CC(=C1C(=O)c2ccccc2C1=O)N1CCc2ccccc2C1	63.3*	0.4	0.2	80.9*	-5.6	-1.1
CCOC(=O)c1cnn(-c2nc(OCC)cc(OCC)n2)c1C	x	x	x	x	x	1.6
O=C(CSc1nc2ccccc2[nH]1)N1CCCCC1	15.8	0.8	0.1	88.2*	1.9	1.8
CCOCCCn1c(C)nc2c(c1=O)c1nc3ccccc3nc1n2CCC1=CCCCC1	80.5*	0.2	0.3	73.1*	x	-5.0
C=CCn1c(-c2cccs2)nc2ccccc21	38.3	0.6	0.3	65.5*	9.3	-1.2
CCOCC(=O)NCc1ccc2c(c1)OCO2	2.6	1	0.8	22.2	1.0	-1.6
Cc1cc(C)c(NC(=O)C2CCCN2C(=O)NC2CCCCC2)c(C)c1 (stereo not given)	x	x	x	x	2.1	-2.8
COc1ccc(OC)c(S(=O)(=O)N(C)CC(=O)N2CCN(c3cccc(Cl)c3)CC2)c1	91.8*	0.1	0.2	84.9*	11.4	-0.9
CC1CCCC(NC(=O)c2ccc3c(c2)N(Cc2ccccc2)C(=O)CS3=O)C1C (stereo not given)	76.3*	0.2	0.6	41.8	-3.3	-1.1
Cc1ccc2nc(Nc3nc(CSc4nc5ccccc5s4)cc(=O)[nH]3)nc(C)c2c1	x	x	x	x	x	11.2*
CCN(CC)P1(=O)OC(c2cc(OC)c(OC)c(OC)c2)=Nc2c1c(C)nn2-c1ccccc1 (stereo not given)	96.4*	0	0.2	78.4*	-19.9	-1.9
FC(F)(F)c1ccc(/C=N/N2CCN(Cc3ccccc3)CC2)cc1	x	x	x	x	x	-0.9
CCOC(=O)Cc1cc(=O)[nH]c(/N=C(\N)Nc2ccc(C)cc2C)n1	9.4	0.9	0.8	16.0	8.2	-1.9
COc1ccc(C(=O)c2sc3nc(-c4ccccc4)ccc3c2N)cc1	x	x	x	x	x	-1.4
O=[N+]([O-])c1cccc(N/N=C/c2cccc3ccccc23)c1	x	x	x	x	x	-1.6
Cc1ccc(-n2nnnc2SCc2ccccn2)cc1C	0.6	1	0.4	57.1*	10.8	-0.2
O=C(CCCc1nc(-c2ccccc2)no1)N1CCOCC1	-10.6	1.1	0.6	37.0	2.1	0.3
N#Cc1nc(COc2ccc(Cl)cc2Cl)oc1N1CCOCC1	43.9	0.6	0.3	70.5*	27.0	-0.7
Cc1ccc(/C=C2\CCC3=C2OC(N)=C(C#N)C3c2ccc(C)cc2)cc1 (stereo not given)	55.9*	0.4	1	-0.8	x	-3.9
Cc1cc(C)c2c(N)c(C(=O)N3CCCCCC3)sc2n1	-45.4	1.5	0.5	51.0*	0.3	-0.8
Cc1ccccc1CCN(C(=O)Cn1nnc2ccccc21)C(C(=O)NCC1CCCO1)c1nc2ccccc2n1C (stereo not given)	x	x	x	x	x	-3.0
CC(=O)Nc1nc(COc2ccc3ccccc3c2)cs1	-13.2	1.1	0.6	37.0	-7.2	3.4
SMILES	CYP2C9 inh	CYP2C9 activ	CYP2C19 activ	CYP2C19 inh	MRP reversal	MRP-1 activ
CCOC(=O)/C=c1\s/c(=C\c2c(OCC)ccc3ccccc23)c(=O)n1CC(=O)NCC1CCCO1 (stereo not given)	69.8*	0.3	0.1	93.3*	-42.4	-4.8
COc1ccc(S(=O)(=O)NCc2csc(C)n2)cc1	-7.4	1.1	0.5	45.6	8.5	-0.6
CCCCC(CC)C(=O)NCc1ccccc1OC (stereo not given)	-1.2	1	0.5	53.4*	4.0	-3.2
Cc1cc(C(=O)CSc2nnnn2C)c(C)n1-c1ccc2c(c1)OCCO2	60.5*	0.4	0.5	51.6*	11.4	-3.3
CN1CCCN(C(=O)Cc2c(Cl)cccc2Cl)c2nc3ccccc3nc21	17.1	0.8	0.8	18.1	-5.9	-3.7
COc1ccc(C2C3=C(CCCC3=O)Nc3nc(C(F)(F)F)nn32)c(OC)c1OC (stereo not given)	35.5	0.6	0.7	32.6	10.8	-2.5
CCOc1ccc(NC(=O)COC(=O)CCCc2c[nH]c3ccccc23)cc1	46.4	0.5	0.8	23.0	6.7	-1.7
O=C(Nc1ccc2c(c1)OCO2)C(c1ccc(Cl)cc1)N1CCN(C(=O)c2ccco2)CC1 (stereo not given)	94.7*	0.1	0.3	75.0*	13.5	-2.4
O=C(Nc1ccc(F)c(F)c1)c1ccc(F)c(S(=O)(=O)N2CCOCC2)c1	15.7	0.8	1	0.3	-20.2	-2.4
O=C(OCC(=O)N1CCN(C(=O)c2ccco2)CC1)c1cc(=O)c2ccccc2o1	4.6	1	1	-4.8	-4.9	0.5
CCN1C(=O)CC(C(=O)Nc2ccc(F)cc2)SC1=Nc1cccc(OC)c1 (stereo not given)	83.6*	0.2	0.4	62.2*	19.6	0.3
Cc1cccc(CSCCNC(=O)c2ccc(CN3CCOCC3)cc2)c1	x	x	x	x	x	-0.9
C=C(C)CSc1nc(N)c2c(C)c(C)sc2n1	36.7	0.6	0.4	56.3*	6.4	0.4
Cc1nn(C(C)C(=O)N2CCN(c3ccccn3)CC2)c(=O)c2cc3occc3n12 (stereo not given)	15.6	0.8	0.9	11.6	x	-3.3
Cc1ccc(C(=O)CSc2nnc(COc3cccc(C)c3)o2)cc1	-0.6	1	1	3.6	92.3*	-1.7
COc1ccc(S(=O)(=O)N2CCOCC2)cc1NC(=O)CN1CCC(Cc2ccccc2)CC1	x	x	x	x	x	-4.0
S=C(c1ccccc1)N1CCCc2ccccc21	x	x	x	x	x	-2.3
CCOC(=O)N1CCN(C(=O)COc2ccc(S(=O)(=O)NCC(C)C)cc2C)CC1	61.5*	0.4	0.8	17.6	2.2	-1.5
CCCS(=O)(=O)N1CCC(C(=O)N2CCC(Cc3ccccc3)CC2)CC1	7.3	0.9	0.7	25.1	-12.9	-2.2
Cc1nc2ccccc2nc1OCC(=O)NCc1ccc2c(c1)OCO2	10.9	0.9	0.5	51.1*	1.9	-3.7
COC(=O)C1=C(N)N(c2ccc(F)cc2)C2=C(C(=O)CCC2)C1c1ccc2c(c1)OCO2 (stereo not given)	-5.9	1.1	1.1	-9.0	12.5	-1.0
CCOC(=O)C1CCCN(c2ncnc3c2[nH]c2cccc(OC)c23)C1 (stereo not given)	47.0	0.5	0.4	63.2*	-0.9	-2.6
Cc1cc(N2CCCC2)c(C)cc1C=O	61.9*	0.4	0.7	27.7	28.0	-0.9
CCOc1cc(S(=O)(=O)NCc2ccc(OC)cc2)c(OCC)cc1-n1cnnn1	85.4*	0.1	0.7	31.0	-41.6	-2.2
CCOC(=O)CSc1nnc(-c2ccoc2C)n1-c1ccc(C)cc1	x	x	x	x	6.6	-1.1
O=C(Nc1nc2ccc(S(=O)(=O)N3CCCC3)cc2s1)C1CCCCC1	63.5*	0.4	1	3.5	-46.0	-0.5
COC(=O)C(C)N1C(=O)S/C(=C\c2cc(C)n(-c3ccccn3)c2C)C1=O (stereo not given)	80.3*	0.2	0.8	24.0	9.8	-1.1
